Experimental data: PubChem BioAssay (NCATS)
Inconclusive results are not listed. Calls of active or inactive are those of the source. Calls follow the shape of the dose curve; as a rule, active = well fitted inhibition curve with a large enough effect; inconclusive = small, poorly fitted or top-dose-only effect; inactive = no such curve, though single readings can be large or run the other way.

molecular target: Protein phosphatase 1D (Homo sapiens) (UniProt O15297); experiment: RapidFire Mass Spectrometry qHTS Assay for Modulators of WT P53-Induced Phosphatase 1 (WIP1) (AID 1347424); conditions: WIP1 dephosphorylation of phosphopeptide, RapidFire MS; series mostly up to 63 µM; activity change, negative = inhibition: at the top concentration
Sequence (O15297 whole entry, looked up): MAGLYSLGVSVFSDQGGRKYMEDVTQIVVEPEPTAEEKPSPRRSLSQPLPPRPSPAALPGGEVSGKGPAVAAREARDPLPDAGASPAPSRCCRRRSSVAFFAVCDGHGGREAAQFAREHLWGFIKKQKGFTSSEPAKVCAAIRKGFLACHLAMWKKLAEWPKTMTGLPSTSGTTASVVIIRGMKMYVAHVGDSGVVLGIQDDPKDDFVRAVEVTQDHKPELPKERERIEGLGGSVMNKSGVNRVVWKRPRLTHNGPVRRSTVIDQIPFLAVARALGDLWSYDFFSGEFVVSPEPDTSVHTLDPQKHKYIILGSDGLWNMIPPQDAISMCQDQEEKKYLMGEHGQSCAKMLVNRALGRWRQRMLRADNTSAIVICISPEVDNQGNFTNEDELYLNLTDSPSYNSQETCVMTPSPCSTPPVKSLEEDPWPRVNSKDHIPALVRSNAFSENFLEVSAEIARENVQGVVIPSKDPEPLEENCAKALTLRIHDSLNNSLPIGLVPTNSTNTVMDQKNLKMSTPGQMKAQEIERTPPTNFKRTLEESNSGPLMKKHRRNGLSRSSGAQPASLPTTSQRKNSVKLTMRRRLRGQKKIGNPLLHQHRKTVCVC
Excerpt: Assay Provider (PI): Nathan Coussens Ph. D.
National Center for Advancing Translational Sciences (NCATS), Rockville, MD
National Institute of Health (NIH), Bethesda, Maryland
WT P53-Induced Phosphatase 1 (WIP1) is a member of the magnesium-dependent serine/threonine protein phosphatase (PPM) family and is induced by P53 in response to DNA damage. In several human cancers, the WIP1 protein is overexpressed, which is generally associated with a worse prognosis. Although WIP1 is an attractive therapeutic target, no potent, selective, and bioactive small-molecule modulator with favorable pharmacokinetics has been reported. Phosphatase enzymes are among the most challenging targets for small molecules because of the difficulty of achieving both modulator selectivity and bioavailability. Another major obstacle has been the availability of robust and physiologically relevant phosphatase assays that are suitable for high-throughput screening.
Here, we describe two orthogonal biochemical WIP1 activity assays that utilize phosphopeptides from native WIP1 substrates. We optimized a RapidFire MS assay to quantify the enzymatically dephosphorylated peptide reaction product in a 384-well format. Additionally, a redshifted Rhodamine-PBP fluorescence assay was optimized in a 1,536-well format to enable real-time WIP1 activity measurements through the detection of the orthogonal reaction product, Pi. We validated these two optimized assays by quantitative high-throughput screening against the National Center for Advancing Translational Sciences (NCATS) Pharmaceutical Collection and used secondary assays to confirm and evaluate inhibitors identified in the primary screen.
SEQUENCE No. (e.g., 1, 2, 3, etc.); […] (e.g., Cells, Incubation, Reagent, etc.); VALUE; DESCRIPTION
1; Reagent; 50 uL; dispensed assay buffer: 0.1% formic acid in water (10 uL : 40 uL) solution in column 1
3; Library Compounds; 63 nL; library compounds in DMSO, columns 3-24
4; Control Compounds; 63 nL; DMSO in wells I-P, columns 1-2, GSK830371 (10 uM, final) in wells A-H, column 2
5; Time; 1 hr; incubation
6; Substrate; 2 uL; VEPPL-pS-QETFS (10 uM) in assay buffer, column 2-24
7; Time; 5 min; incubation
8; Reagent; 2 uL; 0.5% formic acid in water, columns 2-24
9; Reagent; 38 uL; VEPPL-S-QETF*S in 0.1% formic acid, columns 2-24
10; Detection; mass spec; RapidFire mass spectrometry
NOTES (numbers refer to sequence above)
1, 2, 6; dispensed reagent in White Nunc 384-well PP microplates (264573); assay buffer: 50 mM Tris-HCl pH 7.5, 30 mM MgCl2, 1 mM TCEP, 0.1 mM EGTA, 75 ug/mL BSA.
2, 6, 8, 9; Dispensed with BioRaptr (Beckman Coulter)
2, 6, 9; Final concentrations: 10 nM WIP1; 2 uM VEPPL-pS-QETFS; 1 uM VEFFL-S-QETF*S
3 & 4; Kalypsys Pintool transfer (Wako USA), Tip wash sequence: water, DMSO, methanol, 20 sec vacuum dry.
5 & 7; incubation at room temperature
10; RapidFire mass spectrometry read using the Agilent RapidFire 360 (Clausse, 2019)
Clausse V, et al. Physiologically relevant orthogonal assay for the discovery of small-molecule modulators of WIP1 […] in high-throughput screens. J Biol Chem. 2019, 294(46): 17654-17668. doi:10.1074/jbc.RA119.010201
Potency is read from the fitted curve at half-maximal effect.

Structure (SMILES)	activity change, negative = inhibition	Potency
CN1C(=O)CC[C@H]1c1cccnc1	3.55% (inactive)	
OCCN1CCN(CCCN2c3ccccc3C=Cc3ccccc32)CC1	8.02% (inactive)	
CCN(CC)CCNC(=O)c1cc(S(C)(=O)=O)ccc1OC	1.97% (inactive)	
c1ccc2c(c1)CCCC2C1=NCCN1 (stereo not given)	-0.0345% (inactive)	
COCCc1ccc(OCC(O)CNC(C)C)cc1 (stereo not given)	-4.86% (inactive)	
CC1=C(C)C(=O)C(CCCCC#CCCCC#CCO)=C(C)C1=O	47.8% (inactive)	
COCCCC/C(=N\OCCN)c1ccc(C(F)(F)F)cc1	27.8% (inactive)	
c1cc(CN2CCCCC2)cc(OCCCNc2nc3ccccc3s2)c1	9.46% (inactive)	
c1cnc(N2CCN(Cc3ccc4c(c3)OCO4)CC2)nc1	-3.02% (inactive)	
CCCCNc1c(C(=O)OCC)c(C)nc2c1cnn2CC	77.7% (inactive)	
Nc1c2c(nc3ccccc13)CCCC2O (stereo not given)	-1.71% (inactive)	
CCN(CC)CCNC(=O)c1ccc(NC(C)=O)cc1	-7.43% (inactive)	
COC(=O)C1=C(C)NC(C)=C(C(=O)OCCN(C)Cc2ccccc2)C1c1cccc([N+](=O)[O-])c1 (stereo not given)	54.8% (inactive)	
CCc1c(C)[nH]c2c1C(=O)C(CN1CCOCC1)CC2 (stereo not given)	-0.678% (inactive)	
COc1cc(Cc2cnc(N)nc2N)cc(OC)c1OC	-17.5% (inactive)	
COc1ccc(CCN(C)CCCC(C#N)(c2cc(OC)c(OC)c(OC)c2)C(C)C)cc1OC (stereo not given)	-9.36% (inactive)	
CN(C)CC/C=C1\c2ccccc2COc2ccccc21	-2.99% (inactive)	
Cc1ccc(Cl)c(Nc2ccccc2C(=O)O)c1Cl		17.8 µM (active)
Cc1nc2c([nH]1)c(=O)n(C)c(=O)n2Cc1ccco1	-5.06% (inactive)	
NC(=O)c1ncn([C@@H]2O[C@H](CO)[C@@H](O)[C@H]2O)c1O	-3.17% (inactive)	

Structure (SMILES)	activity change, negative = inhibition	Potency
CCCNC(C)C(=O)Nc1ccccc1C (stereo not given)	5.35% (inactive)	
C[N+](C)(C)CCCCCCCCCC[N+](C)(C)C	3.08% (inactive)	
O=C(O)CCCCCCCC(=O)O	4.08% (inactive)	
CC(=O)Oc1cc(C(C)C)c(OCCN(C)C)cc1C	3.34% (inactive)	
COCC(=O)O[C@]1(CCN(C)CCCc2nc3ccccc3[nH]2)CCc2cc(F)ccc2[C@@H]1C(C)C	90.2% (inactive)	
CCCN1C[C@H](CSC)C[C@@H]2c3cccc4[nH]cc(c34)C[C@H]21	1.99% (inactive)	
CC(=O)[C@]1(O)Cc2c(O)c3c(c(O)c2[C@@H](O[C@H]2C[C@H](N)[C@H](O)[C@H](C)O2)C1)C(=O)c1ccccc1C3=O	-10.6% (inactive)	
O=C(O)CP(=O)(O)O	-9.71% (inactive)	
NC(=O)c1cn(Cc2c(F)cccc2F)nn1	-1.35% (inactive)	
Cc1ccc(=O)n(-c2ccccc2)c1	7.89% (inactive)	
CNC1(C)C2CCC(C2)C1(C)C (stereo not given)	-15.7% (inactive)	
OCCN1CCN(CC/C=C2/c3ccccc3Sc3ccc(C(F)(F)F)cc32)CC1	78% (inactive)	
CC(C)COCC(CN(Cc1ccccc1)c1ccccc1)N1CCCC1 (stereo not given)	69.8% (inactive)	
C[C@]12C=CC(=O)C=C1CC[C@H]1[C@@H]3C[C@@H](O)[C@](O)(C(=O)CO)[C@@]3(C)C[C@H](O)[C@@]12F	-2.81% (inactive)	
CN(C)C/C=C(/c1ccc(Br)cc1)c1cccnc1	6.54% (inactive)	
CCC(=O)c1ccc2c(c1)N(CCCN(C)C)c1ccccc1S2	19% (inactive)	
CN(C)CCOC(=O)COc1ccc(Cl)cc1	2.67% (inactive)	
FC(F)(F)c1ccccc1-n1ccnc1	2.35% (inactive)	
CC[N+](C)(C)c1cccc(O)c1	-17.2% (inactive)	
CC(N=C(NC#N)Nc1ccncc1)C(C)(C)C (stereo not given)	4.72% (inactive)	
